# Assay outcomes as filed in PubChem BioAssay.
# NPSR antagonist: antagonists of human neuropeptide S receptor cAMP signaling | Potency, µM (highest dose often 38.3 µM), for the others: at the top dose activity change, negative = inhibition, most hits filed as inhibitors | Q6W5P4 | 220,000 tested, 1% active | AID 1461 | CHO-NPSR cells, cAMP TR-FRET, antagonist mode; note: potency is the fitted concentration of half-maximal effect; nearly all actives have a fitted effect of over 50% in size
# Target sequence (Q6W5P4 whole entry, looked up): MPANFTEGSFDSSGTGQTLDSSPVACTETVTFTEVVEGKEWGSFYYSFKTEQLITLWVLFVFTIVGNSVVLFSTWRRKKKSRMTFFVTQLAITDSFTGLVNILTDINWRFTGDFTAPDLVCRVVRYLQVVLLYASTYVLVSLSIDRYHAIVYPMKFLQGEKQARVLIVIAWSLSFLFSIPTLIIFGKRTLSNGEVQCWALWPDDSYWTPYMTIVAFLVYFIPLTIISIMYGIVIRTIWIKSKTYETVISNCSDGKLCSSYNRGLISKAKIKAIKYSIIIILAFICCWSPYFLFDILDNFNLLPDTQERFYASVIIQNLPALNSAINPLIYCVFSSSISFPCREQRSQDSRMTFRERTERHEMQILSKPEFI
# HPGD inh: inhibitors of human 15-hydroxyprostaglandin dehydrogenase (HPGD). P15428. Potency, µM, for the others: top-dose activity change, negative = inhibition, most hits filed as inhibitors. purified HPGD, NADH fluorescence kinetic, PGE2 substrate. 150,000 tested, 4.3% active; active = well fitted inhibition curve with a large enough effect, not every such curve was filed as active; inconclusive = small, poorly fitted or top-dose-only effect, or another doubt; inactive = no such curve, though single readings can be large or run the other way; note: potency is the fitted concentration of half-maximal effect
# Target sequence (P15428 whole entry, looked up): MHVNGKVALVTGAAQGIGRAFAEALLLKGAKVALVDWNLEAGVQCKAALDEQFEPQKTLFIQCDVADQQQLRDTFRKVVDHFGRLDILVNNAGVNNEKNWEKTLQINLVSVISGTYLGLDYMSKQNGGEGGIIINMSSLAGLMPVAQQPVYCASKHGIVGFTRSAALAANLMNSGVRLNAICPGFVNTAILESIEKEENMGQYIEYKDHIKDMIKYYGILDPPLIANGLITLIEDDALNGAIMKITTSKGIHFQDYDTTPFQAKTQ
#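 20 nM HPGD preincubated 15 min at room temperature with compound in 50 mM Tris-HCl pH 8, 0.01% Tween 20. Started with 1 mM NAD+ and 30 uM prostaglandin E2; NADH fluorescence (360/450 nm) read 5 times over 30-s intervals, last minus first.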
# IMPase inh: cell-permeable inhibitors of inositol monophosphatase (IMPase) | P97697 | CHO-M1 cells, IP1 accumulation, HTRF TR-FRET ratio | inhibition (IP1 accumulation), % at 46.1 µM | 120,000 tested, under 10 active | AID 901; active = well fitted curve in the direction sought with a large enough effect in the signal ratio, not every such curve was filed as active; inconclusive = small, poorly fitted or top-dose-only effect, or a change in a side signal; inactive = no such curve, though single readings can be large or run the other way; the % refers to the signal ratio;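 note: cells stimulated with carbachol in lithium chloride buffer; plate controls were DMSO basal wells for no effect and reference inhibitor wells for full effect; higher means more IMPase inhibition seen as more IP1 and lower FRET ratio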
#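 The IP-One HTRF competitive assay in carbachol-stimulated CHO-M1 cells quantifies cellular IP1. Compounds spanned up to 46 uM final, and activity is expressed as AC50 from concentration-response fits of the ratio and donor data.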
# IMPase Li cell: membrane-permeable IMPase blocker, potentiated with lithium; CHO-M1 cells, IP1 TR-FRET (IP-One), carbachol + lithium; Potency, µM (series often up to 59.4 µM), without a hit: at the top dose activity, negative = IMPase inhibition, hits mostly inhibitors; 210,000 tested, 0.35% active; AID 1457;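 note: IP1 builds up when IMPase is blocked and the TR-FRET signal falls; potency is the fitted concentration of half-maximal effect; plate controls were basal vehicle for no effect and high inhibitor control for full effect; nearly all actives have a fitted effect of over 50% in size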
#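 Concentration–response in CHO-M1 cells, lithium-potentiated; 30 min at 37C. IP1 detected by competitive TR-FRET after 10 min lysis at RT. Hill-fitted AC50.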
# ALDH1A1 block: blocks purified human ALDH1A1 activity. Potency, µM (series often up to 75.3 µM), inactives show top-dose activity, negative = inhibition, hits mostly inhibitors. 220,000 tested, 7.3% active. Purified ALDH1A1, NADH fluorescence, propionaldehyde substrate. P00352. AID 1030; active = well fitted inhibition curve with a large enough effect, not every such curve was filed as active; inconclusive = small, poorly fitted or top-dose-only effect, or another doubt; inactive = no such curve, though single readings can be large or run the other way;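 note: potency is the fitted concentration of half-maximal effect; plate controls were no enzyme wells and a reference inhibitor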
# PNC assembly inh: inhibitors of perinucleolar compartment assembly; PC3M PTB-GFP, PNC prevalence imaging, 16 h; active compounds read low; activity change (PNC), negative = inhibition, % at 10 µM; 140,000 tested, 3.1% active; AID 2417;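 active = readout at or below -70, meaning at least 70% loss of cells showing the perinucleolar compartment, a nuclear body marking cancer cells; inconclusive = readout between -30 and a set limit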;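 note: plate controls were DMSO wells for no effect and camptothecin positive control wells for full effect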
#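 Read-out is percentage of cells bearing a perinucleolar compartment, from automated 20x imaging of fixed, Hoechst-stained PC3M PTB-GFP cells. Cells were seeded 4 h, then exposed 16 h to compound (23 nl of library stock) in duplicate plates.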
# Active calls of the source: *; ? = inconclusive; / = no result shown; [ ] = another dose, or the depositor's remark. The list is not random: actives were taken first. Their share in the collection is about 11%. Unless noted, calls come from the whole dose curve; as a rule, active = well fitted curve in the direction sought with a large enough effect; inconclusive = small, poorly fitted or top-dose-only effect, or another doubt; inactive = no such curve, though single readings can be large; an effect the other way counts as inactive or inconclusive. Unless noted, % is set by controls: 0 for no effect and ±100 for the full control effect.
SMILES,NPSR antagonist,HPGD inh,IMPase inh,IMPase Li cell,ALDH1A1 block,PNC assembly inh
Cc1ccc(S(=O)(=O)n2nc(OC(=O)c3c(-c4ccccc4Cl)noc3C)cc2N)cc1,-29.7%[46.1 µM],-14.1%,-12.6,13.8%[38.3 µM],?,?
COC(=O)CSc1nnc([C@H](Cc2ccccc2)NC(=O)OC(C)(C)C)o1,-8.8%[46.1 µM],-4.5%,2.4,9.5%[38.3 µM],-5.1%,68.3
Cc1cccc(C)c1N1CCN(S(=O)(=O)c2ccc(F)cc2)CC1,-23.2%[46.1 µM],-15.4%,-8.9,38.3%[38.3 µM],?,?
Cc1cc(C)n2cnnc2n1,-15.2%,/,/,/,/,/
Cc1cc(C)n(-c2cccc3cccnc23)n1,-6.0%[46.1 µM],-17.1%,12.5,8.9%[38.3 µM],1.6%,?
Cc1ccc(/C=C/C(=O)NC2CCCCCCC2)o1,-37.0%,3.55µM*,/,0.8%,3.55µM*,30.2
Cc1c(N=C2NC(=O)/C(=C/c3cccc([N+](=O)[O-])c3)S2)c(=O)n(-c2ccccc2)n1C,-15.2%,2.51µM*,/,-7.6%,5.5%,10.6
Cc1nc2c(sc3nc4c(cc32)COC(C)(C)C4)c(=O)o1,-0.1%[46.1 µM],-21.8%,8.6,1.4%,28.2µM*,-16.5
Cn1nc(-c2ccc(C(=O)N3CCN(Cc4ccccc4)CC3)cc2)c2ccccc2c1=O,-6.6%[46.1 µM],15.8µM*,2.7,25.9%[38.3 µM],-36.8%,3.8
CCc1c(C)sc(NC(=O)c2cc(C)no2)c1C#N,-5.8%[46.1 µM],31.6µM*,-7.2,1.4%[38.3 µM],12.6µM*,32.5
CCOC(=O)c1c(C)c(C(=O)NCCOC)c(C)n1CC,-2.0%[46.1 µM],8.91µM*,-0.3,52.0%[38.3 µM],0.4%,8.6
O=C(N/N=C/c1ccccn1)c1c[nH]c2ccccc12,18.5%,/,/,/,-1.7%,/
O=[N+]([O-])c1ccc(/C=N/NS(=O)(=O)c2ccc(Cl)cc2)o1,4.8%,28.2µM*,/,-7.3%,7.94µM*,81.6
N#CC1=C2N=C(N)c3ccccc3N2C2=C(C(=O)CCC2)C1c1cccc(Cl)c1 (stereo not given),-48.6%,-9.3%,/,8.2%,0.5%,20.3
COc1ccc(Cn2nnnc2CN2CCc3ccccc3C2)cc1,-8.7%[46.1 µM],-10.0%,1.7,0.3%[38.3 µM],11.2µM*,-1.9
Cc1cnn(CCC(=O)NNC(=S)Nc2ccc(F)cc2)c1,4.3%[46.1 µM],-8.9%,4.3,-22.2%[38.3 µM],4.7%,?
Cc1ccc(-n2c(C)cc(/C=N/NC(=O)CC3(C)OCCO3)c2C)c(C)c1,?,-20.5%,1.5[0.369 µM],1.1%,14.1µM*,-25.1
O=[N+]([O-])c1ccc(C(=S)N2CCN(Cc3ccccc3)CC2)cc1,-10.8%[46.1 µM],-21.7%,4.9[1.84 µM],41.0%[38.3 µM],14.1µM*,-26.8
CC(=O)Oc1ccc(N2C(=O)C3C4C=CC(C5CC45)C3C2=O)cc1[N+](=O)[O-] (stereo not given),-5.9%,-28.7%,/,-1.9%,6.31µM*,-11.9
C=C1CCC[C@]2(C)C[C@H]3OC(=O)[C@H](CNCCc4ccccc4OC)C3CC12 (stereo not given in full),/,-1.8%,/,23.3%,8.91µM*,/
Cc1ccc2c(c1)c1ncnc(N3CCOCC3)c1n2C,-12.2%[46.1 µM],?,2.3,-6.0%[38.3 µM],?,-22.7
CC(C)Cn1c2c(c(O)c(C(=O)Nc3nccs3)c1=O)CCCC2,9.6%[7.67 µM],-4.8%,1.5,-3.1%[38.3 µM],14.1µM*,15.0
Cc1ccc(CNC(=O)/C=C/C(=O)O)cc1,10.0%,/,/,-2.5%,0.3%,/
Cc1ccsc1-c1n[nH]c(=S)n1C1CCCCC1,-0.7%,-28.8%,/,-2.0%,3.3%,6.2
Cn1c(Cl)cnc1C1CC(=O)c2cc(Cl)ccc2O1 (stereo not given),7.4%[46.1 µM],?,9.5,9.1%,17.8µM*,-112.1*
SMILES,NPSR antagonist,HPGD inh,IMPase inh,IMPase Li cell,ALDH1A1 block,PNC assembly inh
CCN(CC)S(=O)(=O)c1cccc(-c2n[nH]c(=S)n2/N=C/c2ccc(OC)cc2)c1,-36.5%,15.8µM*,/,8.5%,?,17.2
COc1ccc(NC(=O)c2ccc(CNc3c(NC4CCCCC4)c(=O)c3=O)cc2)cc1OC,-6.6%[46.1 µM],17.8µM*,13.1,-0.5%[38.3 µM],-13.0%,-24.1
CCc1ccc(NC(=O)COC(=O)CN2C(=O)COc3ccccc32)cc1,-15.2%[46.1 µM],-11.2%,-1.3,16.0%[38.3 µM],-1.0%,26.0
Cc1cc(C(=O)Nc2sc3c(c2C#N)CCC(C(C)(C)C)C3)no1 (stereo not given),-16.9%[46.1 µM],?,-0.8,13.3%[38.3 µM],?,?
O=S(=O)(Nc1ccc(O)c(Sc2nc3ccccc3s2)c1)c1ccc(F)cc1,-2.6%,-5.6%,/,0.0%,?,-10.6
Cc1ccc(/C=C(\C#N)C(=O)Nc2ccc(Br)cc2)o1,/,/,-12.9,/,/,/
CC(C)OCCCNC(=O)C1CCC(CNS(=O)(=O)c2ccc(Cl)cc2)CC1 (stereo not given),2.5%,-10.3%,/,-2.9%,?,28.8
COc1ccc(-[n+]2c(C)cc(/C=C3\Sc4ccccc4N3C)cc2C)cc1,?,/,/,38.2%,?,/
Cc1ccc(S(=O)(=O)NCc2ccc(/C=C(/C#N)C(=O)NCc3ccccc3)o2)cc1,-1.0%,?,/,12.8%,?,?
CC12CCCCC1(O)[N+](=O)C1=C(CCCC1)N2[O-] (stereo not given),-5.3%[46.1 µM],-5.5%,-0.9,-3.9%[38.3 µM],-3.7%,-21.6
Cc1cc(N2CCCC2)nc(SCC(=O)c2ccccc2)n1,-22.1%[46.1 µM],-8.1%,-0.6,11.1%,-4.3%,316.7
Cc1ccc(S(=O)(=O)N2CCCC2C(=O)Nc2ccc(O)cc2)cc1 (stereo not given),7.0%,-0.1%,-8.2,1.5%,-1.8%,3.8
CCC(C)NC(=O)CCNS(=O)(=O)c1ccc(Br)cc1 (stereo not given),-1.0%[46.1 µM],0.5%,-1.8,20.3%[38.3 µM],1.1%,-89.6*
Cc1ccc(C)c(-n2nnnc2SCC(=O)c2ccc3c(c2)NC(=O)CO3)c1,-27.0%[46.1 µM],-26.9%,-8.2,?,0.631µM*,-11.3
Cc1ccc(CNC(=O)C2=NNC(=O)CC2)cc1,2.0%,-2.4%,/,-3.8%,-6.0%,?
C=CCNc1cnn(-c2ccc(C)cc2)c(=O)c1Sc1ccc(C)cc1,-11.1%,/,/,3.8%,10µM*,/
CNC(=O)COc1ccc(S(=O)(=O)Nc2ccc(C)cc2)cc1,8.7%,/,/,/,/,/
CCNC(=S)N/N=C/c1cc(C)n(-c2ccc(Cl)cc2)c1C,-22.4%,/,/,15.1%,-1.0%,/
Clc1ccc(-c2nnc(NCc3ccccc3)c3ccccc23)cc1,?,5.62µM*,3.6,4.6%,22.4µM*,-25.4
FC(F)(F)c1ccc(Cl)c(N/N=C/c2ccc(N3CCOCC3)s2)c1,-19.6%,?,/,10.7%,4.47µM*,-2.6
CCOC(=O)CNC(=O)c1ccc2[nH]c3c(c2c1)CCCC3,-4.0%[46.1 µM],-15.1%,-1.3,-1.5%[38.3 µM],-7.4%,7.5
Cc1cc(C)n(-c2nc(N(c3ccccc3)c3ccccc3)nc(-n3nc(C)cc3C)n2)n1,12.6µM*,-29.9%,-10.9,24.0%,6.8%,-100.0*
Cc1nn(-c2ccccc2)c(C)c1NC(=O)COc1ccc(C#N)cc1,20.4%,-8.4%,/,-3.7%,3.9%,-80.4*
